Data published in ChEMBL document CHEMBL3988442, “University of Dundee, Small-Polar-MMV Screening Library” (2021).
Among all 69,000 compounds or so, about 420 (0.61%) showed an effect of 50% or more. For the sample, strong results were picked, then their nearest neighbours and some compounds at random.

target: T1, Histidine--tRNA ligase (Leishmania infantum) (UniProt A4I591); experiment: Leishmania infantum Histidine tRNA synthetase (LdHisRS); assay type: functional; design: scale not given: in the data most compounds retested in dose-response had high values; conditions: 30 µM
T1 sequence (whole entry): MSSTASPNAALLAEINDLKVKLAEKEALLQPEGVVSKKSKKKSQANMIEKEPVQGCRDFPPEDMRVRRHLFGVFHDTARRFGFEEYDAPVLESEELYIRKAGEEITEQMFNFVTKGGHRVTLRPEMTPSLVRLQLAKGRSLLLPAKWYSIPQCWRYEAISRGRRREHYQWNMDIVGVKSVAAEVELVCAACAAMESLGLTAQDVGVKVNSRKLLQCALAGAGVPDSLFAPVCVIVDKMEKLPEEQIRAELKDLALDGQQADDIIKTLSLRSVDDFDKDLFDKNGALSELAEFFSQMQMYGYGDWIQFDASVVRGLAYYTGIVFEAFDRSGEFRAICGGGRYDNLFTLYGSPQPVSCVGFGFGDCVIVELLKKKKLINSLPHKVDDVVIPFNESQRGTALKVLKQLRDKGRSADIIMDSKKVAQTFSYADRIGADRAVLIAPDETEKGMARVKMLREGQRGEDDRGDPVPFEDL

First: CNc1ncccc1CN1CCN2CCN(C)CC2C1 (stereo not given)
Second: Clc1cc(CN2CCCN3CCCC3C2)c2ncccc2c1 (stereo not given)
The Percent Effect of the first is lower: 6.33% for the first, 62.9% for the second.

Compared with Cc1cccc2cc(CN3CCCN4CCC[C@H]4C3)c(=O)[nH]c12, O=C1[C@@H]2CCN(C3CCC3)C[C@@H]2OCCN1Cc1ccncc1 is lower in Percent Effect: 17.5% for the first, 17.2% for the second.

Going from CNC(=O)[C@H]1C[C@@H]2CN(c3cc(OC)ncn3)C[C@@H]2N1C(C)C to COc1ccc2c(c1)c(C(=O)Nc1nnn[nH]1)cn2C(C)C, the Percent Effect rises from -7.02% to 52.1%.

Compared with c1cc(COC[C@]23COC[C@H]2CN(Cc2ccsc2)C3)ccn1, O=C1[C@H]2CN(Cc3ccccn3)C[C@H]2CN1c1ccsc1 is lower in Percent Effect: 10.1% for the first, 6.42% for the second.

First: CCNCCc1nc2cc(F)ccc2[nH]1
Second: CNCCc1nc2cc(F)ccc2[nH]1
The Percent Effect of the first is lower: 25.8% for the first, 55.3% for the second.

First: CNCCc1nc2cc(Cl)ccc2[nH]1
Second: COc1ccc2c(c1)c(C(=O)Nc1nnn[nH]1)cn2C
The Percent Effect of the first is lower: 14.6% for the first, 18.8% for the second.

Going from COc1ccc2c(c1)c(C(=O)Nc1n[nH]c(C(C)C)n1)cn2C(C)C to COc1ccc(CCN)cc1-c1ccc(C(N)=O)cc1, the Percent Effect rises from 22.9% to 71.8%.

Compared with CN1C(Cn2cccn2)C[C@@H]2CN(Cc3cccnc3)CC[C@@H]21 (stereo not given in full), c1cnc(N2CCO[C@H]3CN(CC4CCOCC4)C[C@H]32)nc1 is lower in Percent Effect: 13.7% for the first, 11.7% for the second.

Going from Cc1noc(C)c1CN1CC[C@H]2OCC[C@@]2(C(=O)N2CCCO2)C1 to O=C1[C@H]2CN(CC3CC3)C[C@H]2CN1c1ccsc1, the Percent Effect falls from 17.6% to 3.01%.

Going from COc1ccc(CCN)cc1-c1ccc(O)cc1 to COc1ccc(CCN)cc1-c1ccc(S(C)(=O)=O)cc1, the Percent Effect rises from -4.22% to 23.9%.
